In PubChem BioAssay AID1159580 (chemical genetic matrix, 2015):
Screen size: about 5,500 compounds; about 2,000 (36%) were called active. Inconclusive results (about 18%) are left out. No stated cut-off is given here; in the data, active means normalized growth mostly below about 0.91 (no sharp cut-off); inconclusive means no clear call, values can overlap the other calls; inactive means mostly above about 0.92. This is one part of the list.

Assay: chemical genetic growth profiling, strain panel (AID 1159580);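 further: tested at 20 µM; growth read once vehicle control cultures reached saturation at 30 °C; 1 = growth at the plate median or of vehicle wells; lower values mean less growth of the strain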
Conditions: growth OD

Measured: normalized growth

C[C@]12CCC3C(CC[C@H]4C[C@@H](O)CC[C@]34C)C1CCC2=O (some centres undefined)
active: S. cerevisiae deletion strains, locus YKL190W, strain CNB1, active compounds read low 0.862 | S. cerevisiae deletion strains, locus YKR001C, strain vps1, active compounds read low 0.899 | S. cerevisiae deletion strains, locus YLR039C, strain RIC1, active compounds read low 0.388 | S. cerevisiae deletion strains, locus YLR058C, strain SHM2, active compounds read low 0.799 | S. cerevisiae deletion strains, locus YLR221C, strain rsa3, active compounds read low 0.86 | S. cerevisiae deletion strains, locus YLR262C, strain YPT6 (second series), active compounds read low 0.435 | S. cerevisiae deletion strains, locus YLR262C, strain YPT6, active compounds read low 0.413 | S. cerevisiae deletion strains, locus YLR268W, strain sec22, active compounds read low 0.834 | S. cerevisiae deletion strains, locus YLR320W, strain mms22, active compounds read low 0.606 | S. cerevisiae deletion strains, locus YLR330W, strain CHS5, active compounds read low 0.87 | S. cerevisiae deletion strains, locus YLR342W, strain FKS1 (second series), active compounds read low 0.733 | S. cerevisiae deletion strains, locus YLR357W, strain rsc2, active compounds read low 1.16 [resistant] | S. cerevisiae deletion strains, locus YLR418C, strain cdc73, active compounds read low 0.589 | S. cerevisiae deletion strains, locus YML032C, strain rad52, active compounds read low 0.744 | S. cerevisiae deletion strains, locus YMR223W, strain ubp8, active compounds read low 0.794 | S. cerevisiae deletion strains, locus YNL067W, strain RPL9B, active compounds read low 0.825 | S. cerevisiae deletion strains, locus YNL071W, strain lat1, active compounds read low 0.663 | S. cerevisiae deletion strains, locus YNL153C, strain GIM3, active compounds read low 0.747 | S. cerevisiae deletion strains, locus YNL233W, strain BNI4, active compounds read low 0.747 | S. cerevisiae deletion strains, locus YNL298W, strain CLA4, active compounds read low 0.869 | S. cerevisiae deletion strains, locus YNL307C, strain MCK1, active compounds read low 0.366 | S. cerevisiae deletion strains, locus YNL322C, strain KRE1, active compounds read low 0.908 | S. cerevisiae deletion strains, locus YNR052C, strain pop2, active compounds read low 0.768 | S. cerevisiae deletion strains, locus YOL006C, strain TOP1, active compounds read low 0.425 | S. cerevisiae deletion strains, locus YOL147C, strain pex11, active compounds read low 0.803 | S. cerevisiae deletion strains, locus YOR001W, strain rrp6, active compounds read low 0.847 | S. cerevisiae deletion strains, locus YOR069W, strain VPS5, active compounds read low 0.913 | S. cerevisiae deletion strains, locus YOR070C, strain gyp1, active compounds read low 0.903 | S. cerevisiae deletion strains, locus YOR083W, strain WHI5, active compounds read low 0.882 | S. cerevisiae deletion strains, locus YOR184W, strain ser1, active compounds read low 0.363 | S. cerevisiae deletion strains, locus YOR270C, strain vph1, active compounds read low 0.682 | S. cerevisiae deletion strains, locus YOR290C, strain snf2, active compounds read low 0.831 | S. cerevisiae deletion strains, locus YPL055C, strain LGE1, active compounds read low 0.677 | S. cerevisiae deletion strains, locus YPL106C, strain sse1, active compounds read low 1.32 [resistant] | S. cerevisiae deletion strains, locus YPR163C, strain tif3, active compounds read low 0.856 | S. cerevisiae deletion strains, locus YPR167C, strain met16, active compounds read low 0.814 | S. cerevisiae deletion strains, strain wtn01, active compounds read low 0.849 | S. cerevisiae strains, strain wild type, active compounds read low 0.815
inactive: S. cerevisiae deletion strains, locus YKL068W, active compounds read low 1.03 | S. cerevisiae deletion strains, locus YKL085W, strain MDH1 (second series), active compounds read low 0.973 | S. cerevisiae deletion strains, locus YKL085W, strain MDH1, active compounds read low 0.973 | S. cerevisiae deletion strains, locus YKL160W, strain elf1, active compounds read low 0.919 | S. cerevisiae deletion strains, locus YKR026C, strain gcn3, active compounds read low 1.06 | S. cerevisiae deletion strains, locus YKR091W, strain srl3, active compounds read low 1.05 | S. cerevisiae deletion strains, locus YLL001W, strain dnm1, active compounds read low 0.923 | S. cerevisiae deletion strains, locus YLL026W, active compounds read low 0.994 | S. cerevisiae deletion strains, locus YLL041C, strain sdh2, active compounds read low 1.04 | S. cerevisiae deletion strains, locus YLR027C, strain aat2, active compounds read low 0.939 | S. cerevisiae deletion strains, locus YLR102C, strain apc9, active compounds read low 1.02 | S. cerevisiae deletion strains, locus YLR113W, strain HOG1, active compounds read low 1.01 | S. cerevisiae deletion strains, locus YLR258W, strain gsy2, active compounds read low 0.945 | S. cerevisiae deletion strains, locus YLR342W, strain FKS1, active compounds read low 0.995 | S. cerevisiae deletion strains, locus YLR370C, strain arc18, active compounds read low 1.04 | S. cerevisiae deletion strains, locus YLR371W, strain rom2, active compounds read low 1.03 | S. cerevisiae deletion strains, locus YLR384C, strain iki3, active compounds read low 1.03 | S. cerevisiae deletion strains, locus YML016C, strain PPZ1, active compounds read low 0.931 | S. cerevisiae deletion strains, locus YML120C, strain ndi1, active compounds read low 0.935 | S. cerevisiae deletion strains, locus YML124C, strain tub3, active compounds read low 0.944 | S. cerevisiae deletion strains, locus YMR058W, strain fet3, active compounds read low 0.943 | S. cerevisiae deletion strains, locus YMR078C, strain ctf18, active compounds read low 0.979 | S. cerevisiae deletion strains, locus YMR125W, strain sto1, active compounds read low 1.06 | S. cerevisiae deletion strains, locus YMR129W, active compounds read low 1.04 | S. cerevisiae deletion strains, locus YMR205C, strain PFK2, active compounds read low 0.94 | S. cerevisiae deletion strains, locus YMR231W, strain pep5, active compounds read low 1.01 | S. cerevisiae deletion strains, locus YMR263W, strain SAP30, active compounds read low 0.925 | S. cerevisiae deletion strains, locus YMR307W, strain GAS1, active compounds read low 0.963 | S. cerevisiae deletion strains, locus YNL183C, strain NPR1, active compounds read low 0.874 | S. cerevisiae deletion strains, locus YNL209W, strain ssb2, active compounds read low 0.965 | S. cerevisiae deletion strains, locus YNL248C, strain rpa49, active compounds read low 0.888 | S. cerevisiae deletion strains, locus YNL250W, strain rad50, active compounds read low 0.934 | S. cerevisiae deletion strains, locus YNL271C, strain bni1, active compounds read low 0.94 | S. cerevisiae deletion strains, locus YNL322C, strain KRE1 (second series), active compounds read low 1.03 | S. cerevisiae deletion strains, locus YNR049C, strain mso1, active compounds read low 1.04 | S. cerevisiae deletion strains, locus YOL012C, strain htz1 1.94 | S. cerevisiae deletion strains, locus YOR061W, strain CKA2, active compounds read low 0.91 | S. cerevisiae deletion strains, locus YOR080W, strain dia2, active compounds read low 1.02 | S. cerevisiae deletion strains, locus YOR106W, strain vam3, active compounds read low 0.909 | S. cerevisiae deletion strains, locus YOR136W, strain idh2, active compounds read low 0.999 | S. cerevisiae deletion strains, locus YOR144C, strain elg1, active compounds read low 0.973 | S. cerevisiae deletion strains, locus YOR231W, strain MKK1, active compounds read low 0.888 | S. cerevisiae deletion strains, locus YOR265W, strain rbl2, active compounds read low 0.968 | S. cerevisiae deletion strains, locus YOR316C, strain cot1, active compounds read low 0.96 | S. cerevisiae deletion strains, locus YPL051W, strain arl3, active compounds read low 0.926 | S. cerevisiae deletion strains, locus YPL078C, strain atp4, active compounds read low 0.898 | S. cerevisiae deletion strains, locus YPL240C, strain hsp82, active compounds read low 1.01 | S. cerevisiae deletion strains, locus YPL241C, strain CIN2, active compounds read low 0.975 | S. cerevisiae deletion strains, locus YPL256C, strain CLN2, active compounds read low 0.951 | S. cerevisiae deletion strains, locus YPR119W, strain clb2, active compounds read low 1.04 | S. cerevisiae deletion strains, locus YPR141C, strain kar3, active compounds read low 1.03
